# Measured values from the OligoGym collection.
# Target: SOHLH2
# Test: pooled miR-30 sensor sort-seq; sequence = guide strand
# Settings: shRNA
# Note: reference of the scale not given here.
row,Sequence,sensor-assay potency score (higher = more potent)
1,TAAGATGTCTATTTTTGCCTGG,0.389
2,TTCAGTTAAAGCAATATCCATT,-0.431
3,TTTGATATTAGGTCTTTGGGTG,-0.0455
4,TATCGTGTCTACATGGATCTTC,0.657
5,TTCGCTGTAGGACCTCTGCAGG,-0.848
6,TTTCTGTACAGTATCAGCCAGG,-0.773

# Target: SORCS2
# Test: as above
# Settings: shRNA
row,Sequence,sensor-assay potency score (higher = more potent)
1,TAGAGCTTGCTCTCCTTTGTGT,0.276
2,TATTCCTATAGACTTACACTAA,-0.686
3,TTCTTTATATTCCACCAGCTGT,-1.25
4,TTTTACTCAACAAGGAGCGGGT,-0.478
5,TTACTCAACAAGGAGCGGGTGC,-0.482
6,TTTCCTTTTGAACTTGTAGAGG,-1.02
7,TAGACTTACACTAACATCCCTG,0.646
8,TTTGGTCACTCGCTCTTGCAGA,-0.75
9,TAGAAATTGTCGATGACGGTGG,0.449
10,TTGAGGACAACTTGTAGGGTGG,-0.426
11,AAAGAAGATGTAATCGTCCTGC,0.216
12,TTCTTCTTTATATTCCACCAGC,-0.916

# Target: SOX21
# Test: as above
# Settings: shRNA
row,Sequence,sensor-assay potency score (higher = more potent)
1,TTGAGTCTAAAGTCGACTCAAA,-1.13
2,TAATCTTCGATAAAATTGCGAT,-0.606
3,TAAATTAGAAGGTCACACTAGA,0.55
4,TTAATCTTCGATAAAATTGCGA,-0.173
5,TTCTATGTACATACAAACCGGG,-0.494
6,TTAAATTAGAAGGTCACACTAG,0.0223
7,ATGAACAGAGTGATAGTCGGAT,0.0793
8,TTTGAGTCTAAAGTCGACTCAA,0.154
9,TTAACTTTGATATTCGCTCAAA,-0.537
10,TCTATGTACATACAAACCGGGC,-1.15
11,TAGTAGTTTGTTGTTGTTGTTT,-0.802

# Target: SPAM1
# Test: as above
# Settings: shRNA
row,Sequence,sensor-assay potency score (higher = more potent)
1,TTGAGGTTCTTCTGTCTCCATG,-1.06
2,TTTCATTCCACAACCAGCTGAG,0.0511
3,ATACTAACAATGAACATTGTGG,-0.0586
4,TTTATTTCTACATTGAAGCAAC,-0.796
5,TTGAATAGCAAAATTATCTGGG,0.668
6,TATTGTAACACCTTGCCCGGTG,-0.194
7,TCTATCTTTGTAACTTGCCTTC,-0.492
8,TAATTGTCTAGGAGCAAGCAAG,-1.53
9,TTTTCCTTATACACACTCCTTG,-0.634
10,TAACAATGAACATTGTGGCAGA,-0.131
11,TTTCCTTATACACACTCCTTGC,-0.862
